Binding signal data for two sequences are collected here from paper PMC7862700, “An all-to-all approach to the identification of sequence-specific readers for epigenetic DNA modifications on cytosine”.

Holding throughout (experiment): DAPPL (digital affinity profiling via proximity ligation, sequencing); 10 mM Tris-HCl pH 7.5, 50 mM NaCl, 1 mM DTT, 4% glycerol, room temperature, 30 min; GST-TFs on glutathione beads, 16-mer random dsDNA library, 0.1% formaldehyde crosslink after washing; high values mean tight binding
What all share (conditions): protein: recombinant; tags: N-terminal GST; dsDNA, one strand shown

One experiment addresses T1, FLI1 (Homo sapiens, UniProt Q01543 1-452).
T1 sequence: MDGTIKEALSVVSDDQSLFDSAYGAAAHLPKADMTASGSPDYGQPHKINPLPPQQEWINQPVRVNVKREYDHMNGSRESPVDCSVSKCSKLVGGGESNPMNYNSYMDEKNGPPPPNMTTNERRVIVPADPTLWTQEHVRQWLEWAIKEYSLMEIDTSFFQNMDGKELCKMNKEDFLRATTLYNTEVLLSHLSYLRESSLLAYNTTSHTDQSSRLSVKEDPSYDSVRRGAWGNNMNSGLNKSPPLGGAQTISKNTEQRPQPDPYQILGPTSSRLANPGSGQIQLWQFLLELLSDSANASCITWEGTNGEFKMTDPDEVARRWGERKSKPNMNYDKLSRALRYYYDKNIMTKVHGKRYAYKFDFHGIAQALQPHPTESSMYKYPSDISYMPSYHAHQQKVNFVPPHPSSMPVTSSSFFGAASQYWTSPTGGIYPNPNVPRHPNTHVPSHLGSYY
Summed up: (§1)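 Pools of DNA-barcoded human transcription factors, expressed in yeast as GST fusions on glutathione beads and combined with a tag-only sample, were incubated with 200 nmole of a 16-mer random double-stranded DNA library. Incubation took 30 min at room temperature in Tris/NaCl/DTT/glycerol buffer and was followed by washing, 0.1% formaldehyde crosslinking, proximity ligation (BsaI/T4 ligase, 1 h, 37 °C), PCR amplification and sequencing on an Illumina NextSeq500. Binding signal is the ratio of a hexamer's read frequency for a factor to its frequency for the tag-only sample.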

The target of a further experiment is T2, ELK1 (Homo sapiens, UniProt P19419 1-428).
T2 sequence: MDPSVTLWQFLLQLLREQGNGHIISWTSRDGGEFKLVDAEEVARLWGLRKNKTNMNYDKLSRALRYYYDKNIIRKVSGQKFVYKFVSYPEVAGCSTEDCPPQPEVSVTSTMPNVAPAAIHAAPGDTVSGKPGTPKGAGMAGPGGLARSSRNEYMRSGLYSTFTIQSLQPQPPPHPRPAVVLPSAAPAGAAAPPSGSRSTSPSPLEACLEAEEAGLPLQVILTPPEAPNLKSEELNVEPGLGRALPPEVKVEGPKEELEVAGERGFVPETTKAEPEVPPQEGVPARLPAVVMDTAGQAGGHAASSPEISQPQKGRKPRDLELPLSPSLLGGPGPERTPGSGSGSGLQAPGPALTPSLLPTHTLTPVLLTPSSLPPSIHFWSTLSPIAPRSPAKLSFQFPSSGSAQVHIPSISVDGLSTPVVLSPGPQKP
In outline:
as §1

A further experiment concerns the target T3, GABPA (Homo sapiens, UniProt Q06546 1-454).
T3 sequence: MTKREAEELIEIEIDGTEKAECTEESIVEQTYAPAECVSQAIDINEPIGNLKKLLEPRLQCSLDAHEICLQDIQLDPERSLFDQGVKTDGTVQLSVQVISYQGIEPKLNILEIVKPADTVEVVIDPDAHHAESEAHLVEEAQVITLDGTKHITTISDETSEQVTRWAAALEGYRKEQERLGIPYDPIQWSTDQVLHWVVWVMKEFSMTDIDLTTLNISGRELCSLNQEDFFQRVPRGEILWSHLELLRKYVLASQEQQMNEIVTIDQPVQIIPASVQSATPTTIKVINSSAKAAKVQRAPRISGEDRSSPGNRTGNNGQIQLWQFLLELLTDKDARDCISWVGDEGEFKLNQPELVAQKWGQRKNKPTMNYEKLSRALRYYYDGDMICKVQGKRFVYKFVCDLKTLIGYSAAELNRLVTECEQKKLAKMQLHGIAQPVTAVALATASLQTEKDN
In outline:
as §1

In another experiment the target is ELF1 (Homo sapiens, UniProt P32519 1-619). Summed up: as §1
Chain of ELF1 (P32519 whole entry): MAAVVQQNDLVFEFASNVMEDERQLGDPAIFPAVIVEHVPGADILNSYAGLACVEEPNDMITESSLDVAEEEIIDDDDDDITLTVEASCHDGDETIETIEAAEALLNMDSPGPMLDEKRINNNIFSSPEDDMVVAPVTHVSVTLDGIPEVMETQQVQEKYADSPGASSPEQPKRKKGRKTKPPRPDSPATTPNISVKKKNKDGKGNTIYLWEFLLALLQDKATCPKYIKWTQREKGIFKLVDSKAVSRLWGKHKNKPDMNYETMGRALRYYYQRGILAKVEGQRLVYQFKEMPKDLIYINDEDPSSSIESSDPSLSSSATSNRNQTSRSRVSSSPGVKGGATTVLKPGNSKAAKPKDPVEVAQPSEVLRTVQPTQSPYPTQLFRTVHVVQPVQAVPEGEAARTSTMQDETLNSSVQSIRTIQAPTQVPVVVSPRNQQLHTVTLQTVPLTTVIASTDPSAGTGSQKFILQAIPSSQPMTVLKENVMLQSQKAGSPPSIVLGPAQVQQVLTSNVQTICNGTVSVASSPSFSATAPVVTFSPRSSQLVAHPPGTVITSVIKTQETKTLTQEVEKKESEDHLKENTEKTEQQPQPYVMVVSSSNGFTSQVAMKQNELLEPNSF
In another experiment the target is T4, EHF (Homo sapiens, UniProt Q9NZC4 1-300).
T4 sequence: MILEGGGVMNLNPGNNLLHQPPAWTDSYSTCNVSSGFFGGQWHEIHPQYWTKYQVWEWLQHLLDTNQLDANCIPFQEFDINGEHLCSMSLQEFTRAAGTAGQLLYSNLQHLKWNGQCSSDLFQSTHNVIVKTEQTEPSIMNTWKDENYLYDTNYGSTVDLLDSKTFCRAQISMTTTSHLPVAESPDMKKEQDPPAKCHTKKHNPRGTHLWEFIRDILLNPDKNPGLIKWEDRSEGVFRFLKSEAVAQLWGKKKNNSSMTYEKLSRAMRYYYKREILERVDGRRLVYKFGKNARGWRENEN
Summed up:
as §1

The target in a further experiment is SPI1 (Homo sapiens, UniProt P17947 1-270). Summed up: as §1
The target in a further experiment is T5, FEV (Homo sapiens, UniProt Q99581 1-238).
T5 sequence: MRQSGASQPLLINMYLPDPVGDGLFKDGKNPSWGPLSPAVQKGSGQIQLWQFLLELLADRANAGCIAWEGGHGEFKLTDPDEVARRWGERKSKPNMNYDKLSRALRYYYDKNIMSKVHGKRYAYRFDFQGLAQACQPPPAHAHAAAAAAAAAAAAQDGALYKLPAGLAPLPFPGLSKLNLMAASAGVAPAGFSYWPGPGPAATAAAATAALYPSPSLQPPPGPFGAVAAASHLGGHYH
Summed up: as §1

Another experiment deals with ETV5 (Homo sapiens, UniProt P41161 1-510). In outline: as §1
Chain of ETV5 (P41161 whole entry): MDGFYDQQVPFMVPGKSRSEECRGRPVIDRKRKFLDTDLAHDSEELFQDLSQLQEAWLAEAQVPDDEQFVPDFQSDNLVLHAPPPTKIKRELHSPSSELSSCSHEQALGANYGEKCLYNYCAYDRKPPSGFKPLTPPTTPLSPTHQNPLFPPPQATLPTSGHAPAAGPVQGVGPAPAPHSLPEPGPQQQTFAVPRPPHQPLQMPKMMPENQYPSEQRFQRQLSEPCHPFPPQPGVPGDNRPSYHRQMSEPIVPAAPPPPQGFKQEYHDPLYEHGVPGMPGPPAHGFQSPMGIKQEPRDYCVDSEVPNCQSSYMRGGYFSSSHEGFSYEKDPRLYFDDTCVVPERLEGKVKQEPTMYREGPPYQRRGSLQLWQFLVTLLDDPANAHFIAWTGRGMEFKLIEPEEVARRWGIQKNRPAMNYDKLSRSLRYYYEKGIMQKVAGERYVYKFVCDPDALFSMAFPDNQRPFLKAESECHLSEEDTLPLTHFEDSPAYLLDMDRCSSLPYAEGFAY
For the next experiment, the target named is T6, SPIC (Homo sapiens, UniProt Q8N5J4 1-248).
T6 sequence: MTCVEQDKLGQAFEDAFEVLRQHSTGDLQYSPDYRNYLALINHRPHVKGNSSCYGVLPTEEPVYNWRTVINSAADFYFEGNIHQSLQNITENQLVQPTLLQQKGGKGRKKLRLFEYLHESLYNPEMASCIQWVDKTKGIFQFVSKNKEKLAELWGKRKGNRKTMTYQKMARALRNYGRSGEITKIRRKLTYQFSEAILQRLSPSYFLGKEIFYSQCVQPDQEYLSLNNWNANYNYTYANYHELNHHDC
In outline: as §1

A further experiment addresses ELF4 (Homo sapiens, UniProt Q99607 1-663). Summed up:
as §1

A further experiment addresses ETV1 (Homo sapiens, UniProt P50549 1-477). Summed up:
as §1

For another experiment, the target named is T7, ERF (Homo sapiens, UniProt P50548 1-548).
T7 sequence: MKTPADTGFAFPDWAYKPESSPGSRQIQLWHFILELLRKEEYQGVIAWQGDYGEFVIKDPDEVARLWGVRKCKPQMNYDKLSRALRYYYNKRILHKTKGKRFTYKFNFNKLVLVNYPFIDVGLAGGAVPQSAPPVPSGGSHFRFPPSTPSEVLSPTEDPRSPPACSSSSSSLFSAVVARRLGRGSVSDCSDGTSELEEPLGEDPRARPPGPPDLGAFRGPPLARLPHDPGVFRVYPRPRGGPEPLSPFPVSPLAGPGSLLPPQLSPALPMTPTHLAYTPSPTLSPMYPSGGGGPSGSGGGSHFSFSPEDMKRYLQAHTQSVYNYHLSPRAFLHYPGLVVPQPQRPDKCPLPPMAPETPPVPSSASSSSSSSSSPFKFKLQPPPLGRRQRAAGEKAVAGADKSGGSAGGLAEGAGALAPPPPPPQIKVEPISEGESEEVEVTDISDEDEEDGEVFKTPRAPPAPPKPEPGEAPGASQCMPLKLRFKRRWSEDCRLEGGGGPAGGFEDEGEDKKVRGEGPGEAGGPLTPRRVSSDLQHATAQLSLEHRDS
Summed up:
as §1

Another experiment deals with T8, ETV3L (Homo sapiens, UniProt Q6ZN32 1-361).
T8 sequence: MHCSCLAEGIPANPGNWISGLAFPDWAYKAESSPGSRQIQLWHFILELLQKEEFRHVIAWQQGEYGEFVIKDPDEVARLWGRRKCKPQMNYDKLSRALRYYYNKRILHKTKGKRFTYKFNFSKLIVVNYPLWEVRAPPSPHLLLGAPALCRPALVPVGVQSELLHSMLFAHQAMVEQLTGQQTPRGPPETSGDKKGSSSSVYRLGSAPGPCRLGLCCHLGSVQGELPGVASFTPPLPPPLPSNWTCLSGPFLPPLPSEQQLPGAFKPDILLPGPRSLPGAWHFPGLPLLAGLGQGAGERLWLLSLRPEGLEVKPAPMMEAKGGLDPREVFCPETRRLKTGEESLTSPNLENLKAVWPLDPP
In outline:
as §1

Another experiment addresses T9, ETS2 (Homo sapiens, UniProt P15036 1-469).
T9 sequence: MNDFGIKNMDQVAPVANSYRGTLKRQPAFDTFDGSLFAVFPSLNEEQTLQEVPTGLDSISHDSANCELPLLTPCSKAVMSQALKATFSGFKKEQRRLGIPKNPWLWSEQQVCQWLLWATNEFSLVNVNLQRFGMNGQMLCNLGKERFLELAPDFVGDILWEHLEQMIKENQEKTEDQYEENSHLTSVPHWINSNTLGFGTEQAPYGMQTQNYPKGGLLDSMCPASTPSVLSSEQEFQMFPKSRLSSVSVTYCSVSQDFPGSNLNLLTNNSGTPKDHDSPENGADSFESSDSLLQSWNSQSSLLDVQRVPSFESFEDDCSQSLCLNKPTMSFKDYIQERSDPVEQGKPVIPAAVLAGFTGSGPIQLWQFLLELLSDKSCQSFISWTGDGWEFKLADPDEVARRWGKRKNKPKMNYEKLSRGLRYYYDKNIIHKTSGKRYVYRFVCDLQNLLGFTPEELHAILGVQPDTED
In outline:
as §1

For another experiment, the target named is T10, ETV3 (Homo sapiens, UniProt P41162-2 1-143).
T10 sequence: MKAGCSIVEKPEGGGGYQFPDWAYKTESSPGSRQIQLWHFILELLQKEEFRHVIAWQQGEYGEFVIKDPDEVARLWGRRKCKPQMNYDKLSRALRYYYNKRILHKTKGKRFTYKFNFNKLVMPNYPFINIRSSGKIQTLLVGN
In outline:
as §1

The next experiment concerns the target ETV6 (Homo sapiens, UniProt P41212 1-452). In outline: as §1

Chain of ETV6 (P41212 whole entry): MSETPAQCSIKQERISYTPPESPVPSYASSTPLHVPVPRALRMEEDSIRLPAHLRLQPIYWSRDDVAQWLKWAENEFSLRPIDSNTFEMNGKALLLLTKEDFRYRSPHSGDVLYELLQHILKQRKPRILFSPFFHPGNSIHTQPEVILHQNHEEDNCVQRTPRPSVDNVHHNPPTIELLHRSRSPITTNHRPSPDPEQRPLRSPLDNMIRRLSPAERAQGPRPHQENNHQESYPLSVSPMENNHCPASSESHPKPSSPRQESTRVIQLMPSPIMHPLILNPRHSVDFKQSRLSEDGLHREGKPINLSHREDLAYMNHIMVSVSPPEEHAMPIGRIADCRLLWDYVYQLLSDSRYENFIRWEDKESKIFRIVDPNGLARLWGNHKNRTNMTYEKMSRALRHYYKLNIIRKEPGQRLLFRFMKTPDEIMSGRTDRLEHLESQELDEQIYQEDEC
Chain of ETV1 (P50549 whole entry): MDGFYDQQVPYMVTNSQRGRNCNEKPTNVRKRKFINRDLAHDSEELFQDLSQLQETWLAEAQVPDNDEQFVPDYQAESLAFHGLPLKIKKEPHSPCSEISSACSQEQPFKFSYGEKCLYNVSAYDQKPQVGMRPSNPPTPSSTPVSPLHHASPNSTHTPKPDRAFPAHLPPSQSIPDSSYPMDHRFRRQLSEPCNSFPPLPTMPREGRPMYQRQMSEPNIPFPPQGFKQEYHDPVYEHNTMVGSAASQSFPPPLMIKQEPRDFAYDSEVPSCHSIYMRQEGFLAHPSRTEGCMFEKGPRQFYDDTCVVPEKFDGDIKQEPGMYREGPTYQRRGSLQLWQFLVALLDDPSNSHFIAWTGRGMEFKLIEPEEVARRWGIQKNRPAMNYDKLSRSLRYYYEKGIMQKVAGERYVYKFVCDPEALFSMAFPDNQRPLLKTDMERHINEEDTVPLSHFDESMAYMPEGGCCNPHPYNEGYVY
Chain of ELF4 (Q99607 whole entry): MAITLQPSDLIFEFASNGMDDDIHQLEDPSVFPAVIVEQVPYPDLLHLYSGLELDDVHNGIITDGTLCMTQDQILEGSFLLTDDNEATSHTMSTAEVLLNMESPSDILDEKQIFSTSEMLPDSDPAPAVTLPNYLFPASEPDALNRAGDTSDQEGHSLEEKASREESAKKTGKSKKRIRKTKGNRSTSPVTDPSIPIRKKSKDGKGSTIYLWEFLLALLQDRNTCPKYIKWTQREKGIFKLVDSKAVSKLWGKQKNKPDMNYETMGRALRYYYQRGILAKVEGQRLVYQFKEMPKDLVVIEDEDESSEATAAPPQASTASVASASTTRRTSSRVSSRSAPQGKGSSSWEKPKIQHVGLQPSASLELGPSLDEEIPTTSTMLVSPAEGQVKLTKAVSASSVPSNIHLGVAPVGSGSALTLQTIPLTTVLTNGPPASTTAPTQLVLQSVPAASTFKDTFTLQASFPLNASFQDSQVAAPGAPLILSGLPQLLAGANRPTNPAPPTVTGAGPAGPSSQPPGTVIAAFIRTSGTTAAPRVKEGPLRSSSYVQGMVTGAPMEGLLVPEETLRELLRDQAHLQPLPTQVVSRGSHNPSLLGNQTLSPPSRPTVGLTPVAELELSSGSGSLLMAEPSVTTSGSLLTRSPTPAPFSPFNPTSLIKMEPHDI

Take TGCGGC: the binding signal in the experiment with FLI1 was 1.06 fold enrichment (6-mer frequency, TF over GST control); with ELK1, 1.04 fold enrichment (6-mer frequency, TF over GST control); with GABPA it was 1.09 fold enrichment (6-mer frequency, TF over GST control); in the experiment with ELF1, 1.05 fold enrichment (6-mer frequency, TF over GST control); with EHF it was 1.07 fold enrichment (6-mer frequency, TF over GST control); with SPI1, 1.11 fold enrichment (6-mer frequency, TF over GST control). The binding signal in the experiment with FEV was 1.02 fold enrichment (6-mer frequency, TF over GST control); with ETV5 it was 1.06 fold enrichment (6-mer frequency, TF over GST control); with SPIC, 1.19 fold enrichment (6-mer frequency, TF over GST control); with ELF4, 1.13 fold enrichment (6-mer frequency, TF over GST control); with ETV1, 1.08 fold enrichment (6-mer frequency, TF over GST control); with ERF, 1.14 fold enrichment (6-mer frequency, TF over GST control). Also, the binding signal with ETV3L was 1.03 fold enrichment (6-mer frequency, TF over GST control); with ETS2 it was 1.05 fold enrichment (6-mer frequency, TF over GST control); with ETV3, 1.03 fold enrichment (6-mer frequency, TF over GST control); in the experiment with ETV6, 1 fold enrichment (6-mer frequency, TF over GST control).
For AGTGTA, the binding signal with FLI1 is 1.03 fold enrichment (6-mer frequency, TF over GST control); with EHF, 1.02 fold enrichment (6-mer frequency, TF over GST control); in the experiment with SPI1, 1.24 fold enrichment (6-mer frequency, TF over GST control); with FEV, 1.01 fold enrichment (6-mer frequency, TF over GST control); with ETV5, 1.05 fold enrichment (6-mer frequency, TF over GST control); with SPIC, 1.19 fold enrichment (6-mer frequency, TF over GST control). For the same sequence, the binding signal with ETV6 was 1.03 fold enrichment (6-mer frequency, TF over GST control).
